Shown are actives, neighbours in structure and some others; about 5.8% of the full set was active somewhere.
KB-3-1 cytotox: KB-3-1 parental cell cytotoxicity | KB-3-1 viability, CellTiter-Glo ATP luminescence, 72 h | Potency, µM (doses to about 46.1 µM), usual class: cytotoxic | hit rate 1.4% among 400,000 | AID 1347075; further: on the % scale 0 is the no-effect control and ±100 the full control effect; nearly all actives have a fitted effect of over 60% in size
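Using CellTiter-Glo luminescence, growth of non-resistant KB-3-1 adenocarcinoma cells is assessed 72 h after pin-tool compound addition at 37 °C. Normalized responses across the concentration series yield fitted curves.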
PINK1 expr mod: changes PINK1 expression | AID 624263 | hit rate 0.2% among 410,000 | PINK1 immunofluorescence, high-content cytometry, 24 h | Potency, µM (top dose mostly 76.6 µM), for inactives: top-dose activation (PINK1 increase), usual class: activators; active means well fitted activation curve with a large enough effect; inconclusive means small, poorly fitted or top-dose-only effect; cell line not stated here; further: % of control where 0% means no effect; nearly all actives have a fitted effect of over 65% in size
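PINK1 protein, normally rapidly degraded, was detected by immunofluorescence after 24 hour compound treatment of a stable cell line. Titration data (5 concentrations) came from laser-scanning cytometry, with CCCP-treated wells as controls.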
ALOX12 inh: inhibitors of human 12S-lipoxygenase ALOX12 | AID 1671190 | P18054 | purified 12hLO, xylenol orange hydroperoxide absorbance | Potency, µM (series often up to 108 µM), for inactives: at the highest dose activity change, negative = inhibition, usual class: inhibitors | hit rate 1.1% among 580,000; further: on the % scale 0 is the no-effect control and ±100 the full control effect
Target sequence (P18054 whole entry, looked up): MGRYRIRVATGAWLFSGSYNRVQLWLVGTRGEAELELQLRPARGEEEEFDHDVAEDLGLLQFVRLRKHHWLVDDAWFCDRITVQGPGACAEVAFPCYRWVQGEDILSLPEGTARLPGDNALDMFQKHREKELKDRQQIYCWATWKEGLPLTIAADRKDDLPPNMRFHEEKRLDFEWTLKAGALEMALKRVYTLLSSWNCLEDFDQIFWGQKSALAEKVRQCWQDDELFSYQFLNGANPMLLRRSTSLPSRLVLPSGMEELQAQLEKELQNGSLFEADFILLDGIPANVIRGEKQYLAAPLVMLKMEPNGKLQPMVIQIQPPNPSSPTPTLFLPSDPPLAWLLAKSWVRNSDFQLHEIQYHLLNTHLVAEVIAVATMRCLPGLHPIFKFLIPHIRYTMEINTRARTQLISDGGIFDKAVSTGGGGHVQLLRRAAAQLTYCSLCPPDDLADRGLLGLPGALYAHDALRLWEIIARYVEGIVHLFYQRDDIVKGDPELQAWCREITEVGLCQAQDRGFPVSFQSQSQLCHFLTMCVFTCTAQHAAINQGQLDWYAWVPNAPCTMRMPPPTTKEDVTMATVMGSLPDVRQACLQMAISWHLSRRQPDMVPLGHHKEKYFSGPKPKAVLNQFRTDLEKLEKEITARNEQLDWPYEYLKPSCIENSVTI
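Purified human 12hLO at 150 nM in 25 mM Hepes, 0.01% Triton X-100, pH 7.0, preincubated 15 min at room temperature with compound. Reaction started with 40 uM arachidonic acid, 30 min at room temperature. Hydroperoxide measured by Fe-xylenol orange, 573/405 nm absorbance ratio.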
KB-V1 cytotox: kills drug-selected multidrug resistant KB-V1 cells. KB-V1 MDR cells viability, CellTiter-Glo, 72 h. Potency, µM (highest dose often 46.1 µM), hits mostly cytotoxic. hit rate 3.4% among 400,000. AID 1347076; further: on the % scale 0 is the no-effect control and ±100 the full control effect; nearly all actives have a fitted effect of over 60% in size
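Cells of the MDR subline KB-V1 are plated, dosed with compound at multiple concentrations, and incubated 72 h at 37 degrees C; CellTiter-Glo is then added and luminescence read after 10 min.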
SW480 rereplic: DNA re-replication induction in SW480 cells. SW480 DNA re-replication, Hoechst DNA content imaging, 48 h. Potency, µM (series often up to 46.1 µM), for inactives: at the highest dose re-replication activation, actives largely listed as activators. hit rate 1.8% among 340,000; further: % of control where 0% means no effect; nearly all actives have a fitted effect of over 55% in size
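Image-based DNA-content assay: after two days of treatment, nuclei were labelled with the DNA dye Hoechst and imaged, and hits were compounds raising the count of nuclei showing high fluorescence intensity.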
MCF10A rereplic: DNA re-replication induction in MCF 10a cells. Potency, µM (titrated, usually from 46.1 µM), without a hit: at the top dose activity, positive = re-replication, hits mostly activators. hit rate 2.9% among 350,000. MCF 10A DNA re-replication, Hoechst nuclear intensity, 48 h; further: % of control where 0% means no effect; nearly all actives have a fitted effect of over 50% in size
Numbers without * were called inactive; i = inactive; ? = inconclusive; · = no result shown; ! = a repeat was not active; [ ] = dose if it differs, or a comment. Unless noted, the call rests on the fitted dose curve; in most records, active means well fitted curve in the direction sought with a large enough effect; inconclusive means small, poorly fitted or top-dose-only effect, or another doubt; inactive means no such curve, though single readings can be large; an effect the other way counts as inactive or inconclusive. Potency means the concentration at half of the fitted maximal effect.

SMILES	KB-3-1 cytotox	PINK1 expr mod	ALOX12 inh	KB-V1 cytotox	SW480 rereplic	MCF10A rereplic
C=CCn1c(-c2cccnc2)n[nH]c1=S	i	0%	-22%	i	-2%	4%
COc1cccc2cc(-c3cc(=O)oc4ccc(C(C)C)cc34)oc12	·	·	-3%	·	·	·
CCOc1ccc(-n2c(C)nnc2SCC(=O)N(CC)CC)cc1	i	-23%[38.3 µM]	-22%	16µM*	-8%	14%
O=C(CCC(=O)Nc1cc(C(F)(F)F)ccc1Cl)N/N=C\c1cc([N+](=O)[O-])ccc1O	i	1%	85%	i	15µM*	?
Nc1[nH]c(=O)[nH]c(=O)c1N=Cc1ccccc1	i	-4%	·	?	18%	4%
O=C(Oc1c(CN2CCOCC2)cc(Cl)c2cccnc12)c1ccccc1Br	?	7%	-1%	?	3.3µM*	?
Cc1ccccc1-c1nc(CN2CCCC2c2ccc(F)cc2)c(C)o1 (centres undefined)	i	?	-9%	i	5%	15µM*
COc1ccc(-c2noc(-c3cccn3CC(=O)N(C)c3ccc(F)cc3)n2)cc1F	·	·	15%	·	·	·
Cc1c(C(=O)Nc2cccc(Cl)c2)c2ccccn2c1CCc1ccncc1	i	1%	-14%	?	?	7.3µM*
CCN(CC)c1nc2ccccc2nc1C(=O)Nc1cc(C)ccc1C	·	·	-2%	·	·	·
CSc1ccccc1OCc1cc(C(=O)N2CCN(C3CCCC3)C(=O)C2)no1	i	2%	-4%	15µM*	-3%	1%
Cc1ccc(C(=O)Nc2ccc(Cl)c(C(F)(F)F)c2)c(Cl)c1	·	·	3%	·	·	·
COc1ccccc1Nc1sc(C(=O)c2ccc(Br)cc2)c(N)c1C(N)=O	·	·	-34%	·	·	·
COc1cccc(N2CCN(C(=O)c3ccc(CS(=O)Cc4ccc(C)cc4)o3)CC2)c1 (centres undefined)	i	2%	-30%	?	-8%	0%
CCOC(=O)c1cc2c(=O)n3cccc(C)c3nc2n(CC(C)C)c1=NC(=O)c1ccco1	i	7%	?	i	?	?
CCOc1ccccc1N1CCN(C2=C(NS(=O)(=O)c3cccs3)C(=O)c3ccccc3C2=O)CC1	?	5%	-1%	?	24%	23µM*
CC(=O)C12OC1CC1C3CCC4=CC(=O)CCC4(C)C3CCC12C (centres undefined)	i	4%	-4%	i	-4%	0%
O=C(CN1C(=O)CCC1=O)Nc1nc(-c2ccc(Cl)s2)cs1	i	3%	-5%	i	6%	21µM*!
CCn1c(SCC(=O)Nc2ccc3c(c2)oc2ccccc23)nnc1-c1ccc(N)cc1	?	-2%	0%	18µM*	?	?
COCCN(CCOC)C(=O)c1cccc(C#N)c1	·	·	5%	·	·	·
COc1ccc(C(=O)NC(=S)NCc2ccccc2)cc1OC	i	4%	16µM*	i	6%	26%
N#Cc1c(NCCN)nc(-c2ccco2)c2c1CCCC2	?	-3%	-13%	?	18µM*	12µM*
CCN(CC)CCNC(=O)CCc1ncc(-c2ccc(Cl)cc2)o1	·	·	-40%	·	·	·
COc1ccc(N2CCN(C(=O)CCc3ccc(S(=O)(=O)NC(C)(C)C)cc3)CC2)cc1	?	0%	0%	15µM*	?	-3%
COc1ccc(-c2csc(N(Cc3ccccc3)C(=O)COc3ccc(Cl)cc3)n2)cc1	i	?	1%	i	-3%	16%
SMILES	KB-3-1 cytotox	PINK1 expr mod	ALOX12 inh	KB-V1 cytotox	SW480 rereplic	MCF10A rereplic
CCn1cc(C(=O)OCC(=O)N2C(C)CCCC2C)c(=O)c2ccc(C)nc21 (centres undefined)	i	0%	1%	i	-17%	-1%
CC(=O)c1ccc(S(=O)(=O)NCCC(=O)NC2CCC(C)CC2)cc1 (centres undefined)	·	·	6%	·	·	·
O=C(O)CCn1cc(/C=C2/NC(=S)N(c3ccccc3)C2=O)c(-c2ccccc2)n1	i	0%	?	i	-18%	12%
Cc1cc([N+](=O)[O-])c2[nH]c(C(=O)N/N=C/c3ccccc3C(=O)O)c(-c3ccccc3)c2c1	i	-6%[38.3 µM]	-2%	4.1µM*	?	?
NC(=O)c1ccsc1NC(=O)c1ccc(S(=O)(=O)N2CCCc3ccccc32)cc1	23µM*	2%	-12%	?	?	?
CC1(C)Cc2c(sc(NC(=O)c3ccco3)c2C#N)C(C)(C)N1	i	0%	·	18µM*	-4%	3%
CCOc1ncccc1C(=O)Nc1ccccc1C(=O)NCc1ccc2c(c1)OCO2	i	-2%	-16%	5.2µM*	13%	?
Cc1ccccc1OCC(=O)Nc1ccc2c(c1)n(C)c(=O)n2C	i	-1%	2%	13µM*	-20%[1.84 µM]	5%
O=C1NN=C(c2ccc(Br)cc2)CC1c1ccc(Cl)cc1 (centres undefined)	?	-3%	40µM*	?	-2%	?
CCn1c(SCC(=O)c2ccc[nH]2)nnc1-c1ccncc1	·	·	-1%	·	·	·
CC(C)(C)C(=O)Cn1c(=N)n(Cc2ccccc2)c2ccccc21	?	5%	?	?	?	18µM*
CNC(=O)c1ccc(Cl)c(NC(=O)NC(C)C(C)C)c1 (centres undefined)	·	·	2%	·	·	·
COc1ccc(CCNC(=O)CN(C)S(=O)(=O)c2cccs2)cc1OC	i	-2%	136%	?	-3%	-1%
CC(C)C(=O)/C(C#N)=C\c1ccc(C#N)cc1	·	·	-16%	·	·	·
Cc1ccc(NC(=O)c2cc(N3C(=O)CCC3=O)ccc2N2CCOCC2)cc1	i	2%	-2%	i	-1%	-2%
COc1ccc(S(=O)(=O)Nc2ccc3n(c2=O)C[C@H]2C[C@@H]3CN(C(=O)Nc3cc(OC)cc(OC)c3)C2)cc1	·	·	17%	·	·	·
COc1ccccc1C(=O)n1nc(-c2ccccc2)nc1NCc1ccc(Cl)cc1	?	-1%	0%	15µM*	·	·
Cc1cccc2cc(C(c3nnnn3CC3CCCO3)N3CCc4ccccc4C3)c(=O)[nH]c12 (centres undefined)	i	16%[38.3 µM]	·	?	0%	8%
COc1cc(/C=C(/C#N)c2nc3ccccc3[nH]2)ccc1Oc1ncccc1[N+](=O)[O-]	i	7.9µM*	2%	i	11%	?

Screening results: PubChem, National Center for Advancing Translational Sciences (NCATS)
